MCF10A rerep = induces DNA re-replication in MCF 10a normal breast cells. MCF 10A DNA re-replication, Hoechst nuclear intensity, 48 h. 2.9% of 350,000 active. Potency, µM (series often up to 46.1 µM), for the others: at the top dose activity, positive = re-replication, usual class: activators; note: % of control where 0% means no effect; nearly all actives have a fitted effect of over 50% in size
KB-V1 cytotox = KB-V1 MDR subline cytotoxicity. Potency, µM (titrated, usually from 46.1 µM), usual class: cytotoxic. KB-V1 MDR cells viability, CellTiter-Glo, 72 h. AID 1347076. 3.4% of 400,000 active; note: % is set by controls: 0 for no effect and ±100 for the full control effect; nearly all actives have a fitted effect of over 60% in size
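Drug-selected KB-V1 cells, grown in DMEM lacking phenol red with 10% FBS, receive compound titrations; after three days at 37 degrees C, surviving cell ATP is quantified by CellTiter-Glo luminescence and responses normalized and curve-fitted.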
KB-3-1 tox = KB-3-1 parental cell cytotoxicity; KB-3-1 viability, CellTiter-Glo ATP luminescence, 72 h; Potency, µM (doses to about 46.1 µM), usual class: cytotoxic; 1.4% of 400,000 active; AID 1347075; note: % is set by controls: 0 for no effect and ±100 for the full control effect; nearly all actives have a fitted effect of over 60% in size
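Multi-concentration cytotoxicity screen in KB-3-1 cells grown in DMEM lacking phenol red with 10% FBS. After 72 h at 37 °C with compound, ATP-dependent luminescence was recorded.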
SW480 rereplic = induces DNA re-replication in SW480 colon adenocarcinoma cells. Potency, µM (top dose mostly 46.1 µM), for the others: at the top dose re-replication activation, actives largely listed as activators. SW480 DNA re-replication, Hoechst DNA content imaging, 48 h. 1.8% of 340,000 active; note: % of control where 0% means no effect; nearly all actives have a fitted effect of over 55% in size
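First, 250 cells per well were seeded. Next, compound or vehicle (23 nL) was pinned in, plates sat 48 hr at 37 C. Finally Hoechst was added for 40 min before fluorescence scanning.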
VP16 counter = counter-screen for ROR gamma inhibitors: Gal4-VP16 reporter. Drosophila S2 Gal4-VP16 UAS-luciferase, luminescence, 20 h. Potency, µM (titrated, usually from 53.6 µM), inactives show top-dose activity, negative = inhibition, most hits filed as inhibitors. 3.5% of 310,000 active. AID 2546;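 note: Gal4-VP16 expression switched on by copper sulfate through the metallothionein promoter; % is set by controls: 0 for no effect and ±100 for the full control effect; nearly all actives have a fitted effect of over 50% in size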
RORg inh = blocks mouse ROR gamma transcriptional activity; 5.4% of 310,000 active; P51450; AID 2551; Potency, µM (top dose mostly 53.6 µM), inactives show top-dose activity change, negative = inhibition, hits mostly inhibitors; Drosophila S2 Gal4-RORgamma UAS-luciferase reporter, 20 h; note: % is set by controls: 0 for no effect and ±100 for the full control effect; nearly all actives have a fitted effect of over 60% in size
Target sequence (P51450 whole entry, looked up, the tested form may be a part): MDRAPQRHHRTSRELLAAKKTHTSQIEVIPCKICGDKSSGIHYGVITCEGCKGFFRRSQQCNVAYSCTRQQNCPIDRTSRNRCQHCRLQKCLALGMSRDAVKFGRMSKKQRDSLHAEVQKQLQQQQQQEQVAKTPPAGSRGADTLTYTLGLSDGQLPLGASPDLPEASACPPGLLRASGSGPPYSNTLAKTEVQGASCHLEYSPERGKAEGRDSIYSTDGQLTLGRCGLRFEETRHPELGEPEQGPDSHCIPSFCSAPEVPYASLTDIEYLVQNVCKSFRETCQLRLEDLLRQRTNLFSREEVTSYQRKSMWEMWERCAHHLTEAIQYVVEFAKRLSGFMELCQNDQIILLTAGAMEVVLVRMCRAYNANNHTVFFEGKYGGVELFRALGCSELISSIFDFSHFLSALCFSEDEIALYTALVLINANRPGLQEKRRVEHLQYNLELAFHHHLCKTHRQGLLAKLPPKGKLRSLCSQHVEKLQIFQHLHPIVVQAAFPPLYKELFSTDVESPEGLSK
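Luciferase reporter read in Schneider cells carrying Gal4-RORγ (mouse) and UAS-Photinus luciferase; cells given compound 1 h before 700 uM copper sulfate induction, then incubated 20 h at ambient temperature.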
Active calls of the source: *; i = inactive; ? = inconclusive; nt = no result given; ! = not active in a repeat; [ ] = another dose, or the depositor's remark. Only some compounds are listed: those with a hit (about 10% of all), similar ones and a draw of the others. Calls come from the whole dose curve; as a rule, active = well fitted curve in the direction sought with a large enough effect; inconclusive = small, poorly fitted or top-dose-only effect, or another doubt; inactive = no such curve, though single readings can be large; an effect the other way counts as inactive or inconclusive. Potency is the fitted concentration of half-maximal effect.

SMILES	MCF10A rerep	KB-V1 cytotox	KB-3-1 tox	SW480 rereplic	VP16 counter	RORg inh
CC(Oc1cccc(Cl)c1)C(=O)Nc1ccncc1 (stereo not given)	-4%	i	i	-37%	13µM*	?
Cc1ccc(C(=O)NC(=S)Nc2c(C)ccc3nsnc23)cc1	-2%	?	i	-6%	?	10µM*
Cc1noc(C)c1S(=O)(=O)N(CC(=O)NCc1ccccc1Cl)c1ccc(C(C)C)cc1	nt	i	i	nt	nt	nt
CCN(CC)C(=S)S	6%	nt	nt	?	3.5µM*	?
Cc1cc(C)cc(N(CCC(=O)Nc2nnc(C)s2)S(=O)(=O)c2ccc(Cl)cc2)c1	?	23µM*	?	17%	1%	-1%
COc1cc([N+](=O)[O-])ccc1NC(=O)N1CCCCCC1	-15%	i	i	-5%	?	13µM*
N/C(=N\OC(=O)c1ccc(Cl)cc1)c1ccn[nH]1	-33%	i	i	-5%	?	14µM*
COc1ccc([C@]23Cc4cc(OC)c(OC)cc4C(O2)C2=C(CC(C)(C)CC2=O)O3)cc1	nt	nt	nt	nt	-3%[10 µM]	1%[10 µM]
CN(C)c1ncc2ncc(=O)n(C)c2n1	nt	nt	nt	nt	-14%	-23%
COc1ccccc1COc1ccc2c(C)c(CCC(=O)O)c(=O)oc2c1C	-14%	i	i	-8%	?	7.9µM*
CC(C)c1nc(Nc2nc3ccccc3o2)nc2c1CCCC2	nt	i	i	nt	nt	nt
CCc1nnc(NC(=O)C2Cc3ccccc3CN2S(=O)(=O)c2cccs2)s1 (stereo not given)	0%	?	i	-1%	nt	-19%[0.365 µM]
COC(=O)c1ccc(-c2noc(CN(Cc3nccn3C)C(C)C)n2)cc1	13%	i	i	0%	-6%	10µM*
CCC(=O)NNc1nc2c(F)cc(F)cc2s1	-4%	i	i	-8%	-28%	-6%
O=C(O)CCc1nc2ccccc2n(CCc2ccccc2)c1=O	2%	i	i	-1%	-12%	28%
CCc1ccc(N=C2NC(=O)/C(=C/c3cc(OC)c(O)c(OC)c3)S2)cc1	?	?	i	11%	?	-33%
CC(/C=N/n1c(-c2ccc(C)cc2)n[nH]c1=S)=C\c1ccco1	?	i	i	-1%	2.8µM*	2.8µM*
COc1cc2c(C#CCCO)c(-c3ccc(C#N)cc3)oc(=O)c2cc1OC	6.5µM*	i	i	-14%[9.22 µM]	nt	nt
CCOC(=O)CSc1nc2cc(C(=O)OC)ccc2c(=O)n1CCN1CCOCC1	1%	16µM*	i	-3%	-3%	16%
Cc1ccccc1NC(=O)CSc1nnc(-c2ccccc2)n1-c1ccccc1	0%	?	i	6%	0%	13%
COc1ccc(CN2CCN(C(=O)c3ccc(S(=O)(=O)NCc4ccco4)cc3)CC2)cc1F	19%	i	?	-8%	nt	nt
Cc1cc(C)nc(NC(=O)/C=C/c2ccccc2Cl)n1	1%	i	i	-2%	2%	?
Cc1nc(-c2ccccn2)sc1C(=O)Nc1ccc(F)cc1	?	18µM*	?	9%	2%	20%
S=c1nc(COc2ccccc2)[nH]c2ccccc12	-2%	i	i	-6%	18µM*	1.6µM*
N#CCc1c(C#N)c(N)nc(N2CCN(c3ccc(F)cc3)CC2)c1C#N	?	12µM*	?	-3%	-8%	2%
SMILES	MCF10A rerep	KB-V1 cytotox	KB-3-1 tox	SW480 rereplic	VP16 counter	RORg inh
Cc1ccc(NC(=O)CSc2nc(=O)n(Cc3cccnc3)c3c2CCC3)cc1F	nt	i	i	nt	nt	nt
COc1ccc(OCC(=O)Nc2ccc(NC(=O)c3cccs3)c(OC)c2)cc1	-1%	i	i	-2%	-17%	-2%
CC(C)=CCc1c(O)cc2oc3c(CC=C(C)C)c(O)c(O)c(CC=C(C)C)c3c(=O)c2c1O	?	?	?	14%	?	?
Oc1ccc(N2CCN(c3nc(-c4cccs4)nc4ccccc34)CC2)cc1	?	i	i	?	-6%	-18%
COc1ccc(/C=N/NC(=O)C(=O)N2CCCCCC2)cc1O	-2%	i	i	-3%	-26%	-3%
CCc1nnc(SCC(=O)Nc2ccc(Cl)cc2F)c2cc3occc3n12	nt	i	?	nt	nt	nt
O=C(Nc1ccc(C2CC2(Cl)Cl)cc1)c1ccccc1Br (stereo not given)	?	18µM*	i	2%	-7%	4%
O=C(/C=C/c1ccccc1)Nc1ccc(Cl)cn1	?	?	18µM*	15µM*	-12%	8%
CCOc1cccc(C(=O)N(Cc2ccc(C(C)C)cc2)C2CCS(=O)(=O)C2)c1 (stereo not given)	nt	i	i	nt	nt	nt
CCOc1ccccc1NC(=S)N1CCN(c2cccc(OC)c2)CC1	14%	i	?	?	?	13µM*
Cc1ccc2oc3c(c(=O)c2c1)C(c1ccc(OCC(N)=O)cc1)N(Cc1ccc2c(c1)OCO2)C3=O (stereo not given)	nt	i	i	nt	nt	nt
Cc1cccc(OCCCCc2c(C)n[nH]c2C)c1C	?	16µM*	?	-4%	?	14µM*
COc1ccc(CNC(=S)Nc2ccc3nc(N4CCOCC4)cc(C)c3c2)cc1	?	i	i	-5%	-93%	10µM*
CC[C@H](C)[C@H]1CNC(=S)N1CC1CCN(CC)CC1	nt	i	i	nt	nt	nt
COc1ccc(CNC(=O)COc2ccc(F)cc2)cc1	-3%	?	i	-7%	-12%	0%
Cc1c(Cl)cccc1NC(=S)NCC(c1cccnc1)N(C)C (stereo not given)	0%	i	i	-3%	3%	-35%
CCOc1cccc2sc(N(Cc3cccnc3)C(=O)c3ccc(C#N)cc3)nc12	nt	i	i	nt	nt	nt
O=C(NC(=S)Nc1cccc(Cl)c1)c1cncc(Br)c1	23%	i	i	?	nt	nt

Bioassay records as filed in PubChem.
